Results from ChEMBL document CHEMBL3988442, “University of Dundee, Small-Polar-MMV Screening Library” (2021).
The whole screen tested about 69,000 compounds, of which about 420 (0.61%) showed an effect of 50% or more. The entries come from a sample that favours strong results as a whole.

Each molecule was assayed against T1, Histidine--tRNA ligase (Leishmania infantum) (UniProt A4I591) (assay: Leishmania infantum Histidine tRNA synthetase (LdHisRS)). Conditions: 30 µM.
T1 sequence (whole entry): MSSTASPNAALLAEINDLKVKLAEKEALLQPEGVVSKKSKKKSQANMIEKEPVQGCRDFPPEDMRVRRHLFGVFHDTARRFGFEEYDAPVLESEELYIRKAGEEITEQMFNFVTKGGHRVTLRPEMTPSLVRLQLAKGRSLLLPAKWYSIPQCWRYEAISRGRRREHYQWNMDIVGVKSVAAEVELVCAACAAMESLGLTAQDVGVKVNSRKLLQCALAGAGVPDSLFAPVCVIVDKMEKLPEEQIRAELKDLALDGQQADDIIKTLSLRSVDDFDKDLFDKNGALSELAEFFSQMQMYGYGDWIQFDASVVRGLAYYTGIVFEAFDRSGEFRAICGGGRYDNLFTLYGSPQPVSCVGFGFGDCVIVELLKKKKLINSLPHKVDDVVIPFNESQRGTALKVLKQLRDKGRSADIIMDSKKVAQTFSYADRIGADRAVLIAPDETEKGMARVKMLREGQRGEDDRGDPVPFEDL
Assay type: functional
Parameters: scale not given: in the data most compounds retested in dose-response had high values

First: COc1ccc(N2Cc3nc(N)ncc3C2=O)cc1
Second: Cc1ccc(-n2nc(C)c3c2NC(=O)CC3c2cnc(N)s2)cc1 (stereo not drawn)
The Percent Effect of the first is lower: 0% for the first, 17.3% for the second.

Going from O=C1[C@H]2CN(CC3CC3)C[C@H]2CN1Cc1cccc(F)c1 to Cc1nc(CN2C[C@@H]3CN(c4ncc(F)cn4)C[C@@H]3C2=O)cs1, the Percent Effect rises from -1.5% to 19.7%.

Compared with O=C([C@H]1C[C@H]2OCC[C@H]2N(CCc2ccccc2)C1)N1CCCCO1, O=C([C@H]1CCS(=O)(=O)[C@@H]2CN(CCc3ccccc3)C[C@H]12)N1CCCC1 is higher in Percent Effect: 9.02% for the first, 17.6% for the second.

First: O=C(c1cccnc1)N1C[C@@H]2CC[C@H](C1)N(Cc1ccc(F)cc1Cl)C2
Second: O=C(Nc1cnn(Cc2ccc(F)cc2Cl)c1)C1CC1
The Percent Effect of the first is lower: 7.2% for the first, 15.9% for the second.

First: CC(=O)N1CCN2C[C@H](CO)[C@@H](c3ccccc3)[C@H]2C1
Second: COc1cccc(C(=O)N2C[C@@H](c3ccccc3)[C@@H]3NCCCC[C@@H]32)c1
The Percent Effect of the first is lower: 2.04% for the first, 10.3% for the second.

Compared with COC(=O)CC(C1=Cc2ccccc2OC1)c1oc(C)cc(=O)c1O (stereo not drawn), CCN1C(=O)C(C#N)=C(C)/C(=C/C2=Cc3ccccc3OC2)C1=O is higher in Percent Effect: 23.1% for the first, 86.8% for the second.

Going from CC1=C(C#N)C(=O)N(C)C(=O)/C1=C\C1=Cc2ccccc2OC1 to CC1=C(C#N)C(=O)NC(=O)/C1=C\c1c(C)nn(-c2ccccc2)c1O, the Percent Effect falls from 92.1% to 43.3%.

Compared with CC(Cn1cccn1)NC(=O)C1=Cc2ccccc2OC1 (stereo not drawn), O=C(Nc1cccnc1)C1=Cc2ccccc2OC1 is higher in Percent Effect: 16% for the first, 25% for the second.

Going from Cc1nc([C@H]2C[C@H]3CN(C(=O)c4cc(C)c(C)s4)CC[C@@H]3O2)no1 to Cc1cnc(C(=O)N2C[C@H]3CN(Cc4cccs4)C[C@H]3C2)cn1, the Percent Effect falls from 20.6% to -3.19%.

Going from Cc1nc2c(c(=O)[nH]1)CN(C(=O)CC[C@@H]1CCCN3CCCC[C@H]13)C2 to Cc1nc(O)cc(CCNC(=O)CC[C@@H]2CCCN3CCCC[C@H]23)n1, the Percent Effect rises from 3.54% to 5.38%.

First: Cc1ccc(CN2CC[C@@H]3[C@@H](CO[C@H]3CN3CCN(C)CC3)C2)s1
Second: Cc1ccnc(N2CCN(C[C@]3(O)CCCN4CCCC[C@@H]43)CC2)c1
The Percent Effect of the first is lower: -11.1% for the first, 2.86% for the second.

First: O=C(c1cscn1)N1C[C@H](OCc2cccnc2)[C@H]2COC[C@H]21
Second: O=C(c1ncccn1)N1C[C@H]2CCC[C@@]2(COCc2cccnc2)C1
The Percent Effect of the first is higher: 9.72% for the first, -3.92% for the second.

Going from CCC1=N[C@@]2(CC[C@@H]3CN(Cc4ccccc4C)C[C@@H]32)C(=O)N1C to CC1CCN(Cc2ccccc2CNC(=O)C2CNC(=O)N2)CC1 (stereo not drawn), the Percent Effect falls from 10% to 5.18%.

Going from Cn1cccc1C(=O)N[C@@H]1CN(Cc2ccsc2)[C@@H]2COC[C@@H]21 to O=C(NCc1ccco1)[C@H]1COC[C@H]2CN(Cc3ccccn3)C[C@H]21, the Percent Effect falls from 20% to 14%.

Going from CC1=C(C#N)C(=O)NC(=O)/C1=C\c1c(C)nn(-c2ccc(C)cc2)c1O to CC1=C(C#N)C(=O)NC(=O)/C1=C\c1c(C)nn(-c2ccc(Cl)cc2)c1O, the Percent Effect falls from 70.1% to 51.5%.

Going from Cc1nn(C)c(=O)c2nn(-c3ccc(Cl)cc3)c(C)c12 to CCN(CC)CCNC(=O)CCc1c(C)nn(-c2ccc(Cl)cc2)c1C, the Percent Effect rises from 5.5% to 7.92%.

First: Cc1cc(CN2CC[C@H]3OCC[C@@]3(C(=O)NCc3ccco3)C2)no1
Second: Cc1ccc(NC2CCN(C(=O)CCc3ccco3)CC2)nn1
The Percent Effect of the first is lower: 11.4% for the first, 27.7% for the second.

First: Cc1ccncc1C(=O)N1CC[C@@]2(O)CCN(C3CCCCC3)C[C@H]2C1
Second: CS(=O)(=O)CCC(=O)N1C[C@@H]2CC[C@H](C1)N(Cc1ccccn1)C2=O
The Percent Effect of the first is lower: 14.5% for the first, 18% for the second.

Compared with c1cnn(CCCO[C@@H]2CC[C@H]3[C@H]2OCCN3CC2CCOCC2)c1, O=C(CC1CC1)N[C@@H]1CN(Cc2ccoc2)C[C@@H]2CCCO[C@@H]21 is lower in Percent Effect: 13.9% for the first, -31.4% for the second.

First: Cc1noc(C)c1CN1C[C@@H]2CC[C@H](C1)N(Cc1cc(F)cc(F)c1)C2
Second: CS(=O)(=O)N1C[C@@H]2CC[C@H](C1)N(C(=O)Cn1ccc3ccccc31)C2
The Percent Effect of the first is higher: 24.7% for the first, 11.6% for the second.

Compared with Cc1ccc(N2CCCC3(COCCN(c4nccs4)C3)C2)nn1 (stereo not drawn), Cc1ccc(N2CCC3(CC2)COCCN(c2nccs2)C3)nn1 is higher in Percent Effect: 11.4% for the first, 58.5% for the second.

First: Cc1ccc(N2CC3(CCN(c4nccs4)C3)C2)nn1
Second: Cc1ccc(N(C)C2CCN(C(=O)CCc3ccco3)CC2)nn1
The Percent Effect of the first is lower: 9.52% for the first, 58.5% for the second.

Going from Cn1cc(CN2CC[C@@H]3[C@H]2CCC(=O)N3c2ccccc2)cn1 to O=C1CCC(C(=O)Nc2cnn(-c3ccccc3Cl)c2)N1 (stereo not drawn), the Percent Effect rises from 5.56% to 19.5%.

Compared with Cn1cccc(NC(=O)COc2ccc(Br)cc2)c1=O, CN(CCOc1ccccc1)C(=O)Nc1cccn(C)c1=O is higher in Percent Effect: 26.1% for the first, 112% for the second.

First: COc1c(NC(=O)N(C)CCOc2ccccc2)c(C)nn1C
Second: Cc1ccccc1NC1CCN(C(=O)CCc2ccco2)CC1
The Percent Effect of the first is higher: 24.1% for the first, 12.5% for the second.

First: O=C(Nc1ccc(=O)n(Cc2ccccc2Cl)c1)C1CC1
Second: O=C1NCC(C(=O)Nc2ccc(=O)n(Cc3ccccc3Cl)c2)N1 (stereo not drawn)
The Percent Effect of the first is higher: 114% for the first, 92.8% for the second.

Work on O=C1NCC(C(=O)NCc2ccccc2CN2CCOCC2)N1 (stereo not drawn) yielded a Percent Effect of 7.25%.
